Bioassay records: PubChem BioAssay, National Center for Advancing Translational Sciences (NCATS)
AmpC nodet inh: AmpC beta-lactamase inhibition, detergent-free assay; P00811; AmpC nitrocefin hydrolysis, absorbance 480 nm, no detergent; Potency, µM (doses to about 28.7 µM), inactives show top-dose activity change, negative = inhibition; actives 1.8% (n = 71,000); further: % of control where 0% means no effect
Target sequence (P00811 whole entry, looked up): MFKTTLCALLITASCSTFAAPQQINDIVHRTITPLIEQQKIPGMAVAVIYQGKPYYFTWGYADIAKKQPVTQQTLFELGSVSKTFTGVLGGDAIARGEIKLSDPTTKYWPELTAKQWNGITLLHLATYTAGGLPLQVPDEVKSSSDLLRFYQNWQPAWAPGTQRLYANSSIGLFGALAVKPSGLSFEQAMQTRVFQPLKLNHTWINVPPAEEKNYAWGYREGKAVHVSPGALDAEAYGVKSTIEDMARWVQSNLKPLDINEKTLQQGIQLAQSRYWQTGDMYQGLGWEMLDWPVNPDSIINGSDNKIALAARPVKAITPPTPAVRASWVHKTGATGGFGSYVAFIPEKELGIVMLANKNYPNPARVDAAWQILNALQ
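Enzyme, pH 7.0 phosphate. Compound titrations were pre-incubated with AmpC for 15 min at room temperature before nitrocefin (stock 800 uM) addition; product formation was recorded at 480 nm every 20 s for 4 min.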
Prx2 Sm inh: Schistosoma mansoni Prx2 inhibition; S. mansoni Prx2 activity coupled to TGR/GSH (TGR is thioredoxin glutathione reductase), NADPH fluorescence loss, qHTS; actives 0.07% (n = 65,000); Potency, µM
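Prx2 inhibition was measured as reduced NADPH consumption when electrons flowed from NADPH through TGR and glutathione to Prx2 and H2O2. Plates were read kinetically over 8 min; enzyme reagents were held at 4 deg C during dispensing.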
Anthrax LT inh: anthrax lethal toxin internalization inhibition; Cells, anthrax lethal toxin internalization, FRET ratio (460/530); Potency, µM (titrated, usually from 40 µM), without a hit: at the top dose activity change, negative = inhibition, most hits filed as inhibitors; actives 0.67% (n = 70,000); AID 912; further: on the % scale 0 is the no-effect control and ±100 the full control effect; nearly all actives have a fitted effect of over 50% in size
AmpC det inh: AmpC beta-lactamase inhibition, detergent assay | P00811 | purified AmpC, nitrocefin hydrolysis with detergent | Potency, µM (doses to about 28.7 µM), without a hit: at the top dose activity change, negative = inhibition | actives 0.09% (n = 71,000) | AID 584; active means well fitted curve in the direction sought with a large enough effect; inconclusive means small, poorly fitted or top-dose-only effect; further: on the % scale 0 is the no-effect control and ±100 the full control effect
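E. coli AmpC (5.3 nM) in 20 mM phosphate pH 7.0 with 0.01% Triton X-100, preincubated 15 min RT with compound; nitrocefin (2 uL of 800 uM stock) hydrolysis followed by 480 nm absorbance every 20 s over 4 min.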
Numbers without * were called inactive; u = inconclusive; x = no result shown; [ ] = remark or other dose. Shown are actives, neighbours in structure and some others; about 2.4% of the full set was active somewhere. Unless noted, the call rests on the fitted dose curve. Potency means the concentration at half of the fitted maximal effect.

SMILES	AmpC nodet inh	Prx2 Sm inh	Anthrax LT inh	AmpC det inh
Cn1cc(-c2nc3cnc(Oc4cccc(Cl)c4)nc3n(C3CC3)c2=O)c2ccccc21	-7%	>11	u	8%
Cc1ccc(S(=O)(=O)N2CCN(C(=O)CSc3nc4ccccc4c(=O)[nH]3)CC2)cc1	0%	>57	-5%	-4%
O=C(Cc1c[nH]c2ccccc12)Nc1nc2ccccc2[nH]1	7.9µM*	>57	-2%	2%
CCN(CC)CCNC(=O)Cn1nc(Cc2cccnc2)c2ccccc2c1=O	4µM*[single pt active]	>57	u	12%
Cc1ccc(-c2csc(N)n2)s1	u	>57	u	-2%
c1ccc([C@H](c2cccc3c2ccc2ccccc23)[C@H](c2ccccc2)c2cccc3c2ccc2ccccc23)cc1	-14%[5.75 µM]	>57	3%[8 µM]	-2%[5.75 µM]
O=[N+]([O-])c1ccc2c(c1)S(=O)c1ccccc1-2 (stereo unspecified)	1%[5.75 µM]	>57	3%[8 µM]	-6%[5.75 µM]
Cc1ccccc1C1CC(c2ccccc2)Nc2ncnn21 (stereo unspecified)	4µM*[single pt active]	>57	-23%	10%
CCCC=O	-5%	x	u	7%
Cc1cc(C(=O)CSc2nnc(-c3ccco3)o2)c(C)n1Cc1ccco1	28%	>57	-6%	-3%
O=c1cc(N2CCCC2)[nH]c(=O)n1-c1ccc(Cl)cc1	-12%	>57	-7%	-3%
COc1cc(OC)c(C2CC(=O)N3CN(c4ccccc4C)CSC3=C2C#N)cc1OC (stereo unspecified)	14%	>57	x	-11%
CN(C)CCCn1cnc2cc(Cl)c(Cl)cc21	4%[5.75 µM]	>57	-12%[8 µM]	-1%[5.75 µM]
O=C(CCc1nc2ccccc2[nH]1)NC1CCCCC1	4µM*[single pt active]	>57	-15%	4%
COc1ccccc1Oc1ccc2c(c1)C(=O)N(c1ccc(O)cc1)C2=O	13µM*[single pt active]	>57	0%	-2%
CCOC(=O)C1CCCN(C(=O)c2ccc(CS(=O)(=O)Cc3ccccc3C)o2)C1 (stereo unspecified)	53%	>57	u	-2%
O=C(c1ccc(CS(=O)(=O)c2ccc(Br)cc2)o1)N1CCCC1	4µM*[single pt active]	>57	-4%	15%
CC1Cc2ccccc2N1C(=O)CSc1nnc(NC(=O)Cc2cccs2)s1 (stereo unspecified)	13µM*[single pt active]	>57	u	8%
C=C/C(C)=C/[C@]1(C)SC(=O)C(C)=C1O	-8%	>57	7%	-2%
O=C(NCCN1CCCCCC1)c1ccc(CS(=O)(=O)c2ccc(Br)cc2)o1	4µM*[single pt active]	>57	u	8%
Cc1ccc(S(=O)(=O)C2(C(=O)Nc3ccc4c(c3)OCO4)CC2)cc1	4µM*[single pt active]	>57	-7%	22%
Cn1nc(-c2ccc(Cl)cc2)c2cc(C(=O)N3CCN(C(=O)c4ccco4)CC3)sc21	4µM*[single pt active]	x	-10%	13%
CCOC(=O)Nc1ccc2c(c1)N(C(=O)OCCN(C)C)c1ccccc1CC2	4µM*[single pt active]	>57	-12%	9%
CC(=O)OCC1OC(c2ccc(C(C)=O)cc2)C=CC1OC(C)=O (stereo unspecified)	x	x	5%[8 µM]	x
Cn1nc(-c2ccc(Cl)cc2)c2cc(C(=O)NCCCN3CCCC3)sc21	4µM*[single pt active]	>57	2µM*	13%
SMILES	AmpC nodet inh	Prx2 Sm inh	Anthrax LT inh	AmpC det inh
CN(C)S(=O)(=O)c1ccc(-c2ccccc2)cc1	-4%	x	7.9µM*	8%
Cc1c(C(=O)OCc2ccccc2)[nH]c2c1C(=O)CC(c1ccco1)C2 (stereo unspecified)	13µM*[single pt active]	>57	u	1%
COc1cc(NC(=O)c2cc(CC(C)C)on2)c(OC)cc1Cl	4µM*[single pt active]	>57	u	10%
CCOC(=O)c1ccc(NC2c3ccccc3C(=O)N2c2cccnc2)cc1 (stereo unspecified)	62%	>57	-5%	11%
COc1ccccc1-c1ccc2ncnc(N3CCOCC3)c2c1	133%	>57	u	7%
Fc1ccc(C2CC(c3ccccc3)n3ncnc3N2)cc1 (stereo unspecified)	20%	>57	-30%	-5%
CN[C@]1(C)[C@@H]2CC[C@@H](C2)C1(C)C	3%	>57	1%	-1%
CCOC(=O)c1c(NC(=O)c2noc3c2CCCC3)sc2c1CCCC2	5%	>57	-7%	-2%
